Data published in PubChem BioAssay (NCI).
About 79,000 compounds went through this panel and 15% of them were active in at least one assay; those are over-represented in the sample as a whole. The source made the active and inactive calls. Rule as the data show it: active = growth inhibition above about 70%; inactive = the rest.

What was measured:
[1] = NCI Yeast Anticancer Drug Screen. Data for the rad52 strain (AID 147);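 also: 0% = growth of vehicle-treated control cultures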; details: S. cerevisiae rad52 mutant growth inhibition, active compounds read high
In short: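 Vehicle-treated cultures served as the reference for growth inhibition of compound-exposed yeast bearing a DNA repair mutation.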

[2] = NCI Yeast Anticancer Drug Screen. Data for the wt1 strain (AID 149);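 also: 0% = growth of vehicle-treated wt1 cultures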; details: S. cerevisiae wt1 strain (SPY 50644) growth inhibition, active compounds read high
In short: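 Using yeast strain wt1, compound-induced growth inhibition was determined against vehicle-treated cultures.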

[3] = NCI Yeast Anticancer Drug Screen. Data for the rad50EPP+ strain (AID 151);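 also: 0% = growth of vehicle-treated control cultures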; details: S. cerevisiae rad50 mutant strain, active compounds read high
In short: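 In this screen, rad50EPP+ yeast were exposed to compounds. Growth inhibition was scored against vehicle-treated controls.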

[4] = NCI Yeast Anticancer Drug Screen. Data for the mgt1 strain (AID 153); details: S. cerevisiae mgt1 mutant growth inhibition, active compounds read high
In short: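 mgt1 strain exposed; growth vs vehicle control recorded as inhibition.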

[5] = NCI Yeast Anticancer Drug Screen. Data for the rad50 strain (AID 155);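 also: 0% = growth of vehicle-only cultures of the same strain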; details: S. cerevisiae rad50 strain growth inhibition, active compounds read high
In short: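 Relative growth inhibition (compound vs vehicle) was measured in yeast with a defined repair-gene alteration.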

[6] = NCI Yeast Anticancer Drug Screen. Data for the mec2-1 strain (AID 157); details: S. cerevisiae mec2-1 strain, active compounds read high
In short: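 Vehicle-treated cultures served as reference for growth inhibition of compound-exposed mec2-1 yeast.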

[7] = NCI Yeast Anticancer Drug Screen. Data for the rad14 strain (AID 159);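 also: 0% = growth of vehicle-treated control cultures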; details: S. cerevisiae rad14 strain growth inhibition, active compounds read high
In short: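 Screen for anticancer potential: a yeast strain altered in DNA damage repair is grown with compound, and reduced growth is quantified against vehicle controls.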

[8] = NCI Yeast Anticancer Drug Screen. Data for the sgs1 mgt1 strain (AID 161);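 also: 0% = growth of cultures given vehicle only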; details: S. cerevisiae sgs1 mgt1 strain, active compounds read high
In short: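 Genetically altered yeast, compound exposure, growth inhibition relative to vehicle.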

[9] = NCI Yeast Anticancer Drug Screen. Data for the CLN2oe strain (AID 163);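 also: 0% = growth of vehicle-only control cultures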; details: S. cerevisiae CLN2oe strain, active compounds read high
In short: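 Inhibition relative to vehicle-treated yeast is reported. Cells: strain with genetic alteration in cell-cycle control, grown with compound.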

[10] = NCI Yeast Anticancer Drug Screen. Data for the cln2 rad14 strain (AID 165);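 also: 0% = growth equal to vehicle treated cultures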; details: S. cerevisiae cln2 rad14 strain, active compounds read high
In short: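 Each compound was tested on cln2 rad14 yeast. Inhibition of growth was calculated against vehicle-exposed controls.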

[11] = NCI Yeast Anticancer Drug Screen. Data for the bub3 strain (AID 167); details: S. cerevisiae bub3 mutant strain, active compounds read high
In short: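 Screening used yeast with an engineered genetic alteration affecting cell cycle control. Compound-exposed cultures were compared with vehicle cultures, and reduced growth was taken as inhibition.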

[12] = NCI Yeast Anticancer Drug Screen. Data for the wt2 strain (AID 169);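 also: 0% = growth of vehicle-treated yeast cultures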; details: S. cerevisiae wt2 strain growth inhibition, active compounds read high
In short: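 Inhibition of yeast growth was determined after compound treatment, normalised to controls receiving only vehicle.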

[13] = NCI Yeast Anticancer Drug Screen. Data for the mlh1 strain (AID 171);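 also: 0% = growth of vehicle-treated control cultures of the same strain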; details: S. cerevisiae mlh1 strain growth inhibition, active compounds read high
In short: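 Vehicle-normalised growth inhibition of a repair- or checkpoint-altered yeast strain following compound treatment.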

[14] = NCI Yeast Anticancer Drug Screen. Data for the sgs1 strain (AID 173);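 also: 0% = growth of vehicle-only control cultures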; details: S. cerevisiae sgs1 mutant, active compounds read high
In short: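 Screen format: yeast with repair or checkpoint alterations, compound exposure, growth read relative to vehicle.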

[15] = NCI Yeast Anticancer Drug Screen. Data for the mlh1 rad18 strain (AID 175); details: S. cerevisiae mlh1 rad18 strain growth inhibition, active compounds read high
In short: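 Vehicle-treated cultures served as the reference for growth inhibition in a yeast strain carrying DNA damage repair alterations exposed to each compound.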

[16] = NCI Yeast Anticancer Drug Screen. Data for the rad18 strain (AID 177); details: S. cerevisiae rad18 mutant growth inhibition, active compounds read high
In short: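 Test articles were incubated with altered yeast defective in DNA damage repair. Results are given as inhibition of growth versus vehicle.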

[17] = at 5.0 µM (retest, dose inferred, filed as 0.5)
[18] = at 50.0 µM (retest, dose inferred, filed as 5.0)

Measured: growth inhibition

c1ccc(-c2cc(C3CO3)c3ccccc3n2)cc1 (stereo not drawn)
active: [1]; at 33.0 µM 70% | [1]; at 100.0 µM 98% | [2]; at 100.0 µM 96% | [4]; at 100.0 µM 99% | [5]; at 50.0 µM 90.7% | [5]; at 100.0 µM 98% | [6]; at 50.0 µM 74.5% | [6]; at 100.0 µM 98% | [7]; at 100.0 µM 97% | [8]; [18] 80% | [8]; at 50.0 µM 95.5% | [9]; at 100.0 µM 97% | [11]; at 50.0 µM 93.2% | [11]; at 100.0 µM 99% | [12]; at 33.0 µM 77% | [12]; at 100.0 µM 99% | [13]; at 33.0 µM 73% | [13]; at 100.0 µM 99% | [14]; at 33.0 µM 80% | [14]; at 100.0 µM 98% | [15]; at 50.0 µM 95.8% | [16]; at 33.0 µM 89% | [16]; at 100.0 µM 97%
inactive: [1]; at 1.2 µM -1% | [1]; at 3.7 µM 5% | [1]; at 11.0 µM 19% | [2]; at 1.2 µM -1% | [2]; at 3.7 µM -3% | [2]; at 11.0 µM -5% | [2]; at 33.0 µM 2% | [3]; at 1.2 µM 2% | [3]; at 3.7 µM 6% | [3]; at 11.0 µM 24% | [3]; at 33.0 µM 46% | [3]; at 100.0 µM 68% | [4]; at 1.2 µM -2% | [4]; at 3.7 µM -4% | [4]; at 11.0 µM 1% | [4]; at 33.0 µM 69% | [5]; at 1.2 µM -4% | [5]; at 3.7 µM 1% | [5]; [17] -14% | [5]; at 11.0 µM -4% | [5]; at 33.0 µM 36% | [5]; [18] 15% | [6]; at 1.2 µM -3% | [6]; at 3.7 µM -1% | [6]; [17] -28% | [6]; at 11.0 µM -4% | [6]; at 33.0 µM 7% | [6]; [18] 35% | [7]; at 1.2 µM -4% | [7]; at 3.7 µM -4% | [7]; at 11.0 µM 1% | [7]; at 33.0 µM 25% | [8]; [17] -1% | [9]; at 1.2 µM -7% | [9]; at 3.7 µM -11% | [9]; at 11.0 µM -11% | [9]; at 33.0 µM 4% | [10]; [17] -29% | [10]; [18] 28% | [10]; at 50.0 µM 66.5% | [11]; at 1.2 µM 2% | [11]; at 3.7 µM -1% | [11]; [17] 8% | [11]; at 11.0 µM 10% | [11]; at 33.0 µM 41% | [11]; [18] 31% | [12]; at 1.2 µM -1% | [12]; at 3.7 µM 1% | [12]; at 11.0 µM 12% | [13]; at 1.2 µM -1% | [13]; at 3.7 µM -1% | [13]; at 11.0 µM 6% | [14]; at 1.2 µM 0% | [14]; at 3.7 µM 1% | [14]; at 11.0 µM 19% | [15]; [17] -17% | [15]; [18] 69% | [16]; at 1.2 µM 2% | [16]; at 3.7 µM 11% | [16]; at 11.0 µM 53%
